# Results filed as inconclusive are left out. A call without a number means that no potency is given here. Some structures have more than one record in an assay (separate samples or runs), and their calls can disagree. Unmarked numbers belong to inactive results. Calls of active or inactive are those of the source. Unless noted, calls come from the whole dose curve; as a rule, active = well fitted curve in the direction sought with a large enough effect in the repeat runs; inconclusive = weak or mixed curves; inactive = no such curve, though single readings can be large; an effect the other way counts as inactive or inconclusive.
# Tests used:
# [1] = qHTS assay to identify aromatase inhibitors - cell viability counter screen (AID 743084);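 note: cells stimulated with testosterone during compound exposure; nearly all actives have a fitted effect of over 55% in size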; note: potency is the fitted concentration of half-maximal effect
# [2] = biological target: Aryl hydrocarbon receptor (Homo sapiens) (UniProt P35869); assay: qHTS assay to identify small molecule that activate the aryl hydrocarbon receptor (AhR) signaling pathway (AID 743085); note: nearly all actives have a fitted effect of over 15% in size; note: potency is the fitted concentration of half-maximal effect;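 for activation: HG2L7.5c1 human HepG2 liver cells with stably integrated DRE-driven firefly reporter; series mostly up to about 70 µM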
# Method in brief: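 24 h compound exposure, 37C, HepG2-derived HG2L7.5c1 cells with DRE-responsive luciferase. Readouts: fluorescence viability, then luminescence at room temperature after 30 min.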
# [3] = qHTS assay to identify small molecule that activate the aryl hydrocarbon receptor (AhR) signaling pathway - cell viability counter screen (AID 743086); note: nearly all actives have a fitted effect of over 45% in size; note: potency is the fitted concentration of half-maximal effect;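 for viability change, negative = cytotoxic: HepG2 liver cells carrying the AhR DRE luciferase reporter; series mostly up to about 70 µM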
# Method in brief: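 HepG2-AhR-luc (HG2L7.5c1) cells, 4000/well, were preincubated 5 h at 37C, exposed to compound in qHTS format for 24 hr at 37C, then given CellTiter-Fluor for 30 min; viability was read as fluorescence in the reporter wells.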
# [4] = biological target: Peroxisome proliferator-activated receptor gamma (Homo sapiens) (UniProt P37231); assay: qHTS assay to identify small molecule agonists of the peroxisome proliferator-activated receptor gamma (PPARg) signaling pathway (AID 743094; active = well fitted activation curve with a large enough effect in the signal ratio in the repeat runs, not every such curve was filed as active; the % refers to the signal ratio)
# Method in brief: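 Agonism was assessed in a beta-lactamase reporter system, HEK293H cells with a stably integrated UAS-bla construct under PPARg control; the 17 h treatment at 37C preceded a 1 h room-temperature FRET substrate read.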
# [5] = biological target: Peroxisome proliferator-activated receptor gamma (Homo sapiens) (UniProt P37231); assay: qHTS assay to identify small molecule antagonists of the peroxisome proliferator-activated receptor gamma (PPARg) signaling pathway (AID 743191; calls by dose curve; note: nearly all actives have a fitted effect of over 30% in size; note: potency is the fitted concentration of half-maximal effect; for ratio activity, negative = inhibition: series mostly up to about 63 µM)
# Method in brief: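 GeneBLAzer PPARg UAS-bla HEK293H cells carrying a UAS-driven beta-lactamase reporter were plated at 3000 cells/well, preincubated 5 h at 37C, then given compound for 17 h at 37C; LiveBLAzer B/G FRET substrate was read after 1 h at room temperature.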
# [6] = qHTS assay to identify small molecule antagonists of the peroxisome proliferator-activated receptor gamma (PPARg) signaling pathway - cell viability counter screen (AID 743194); note: nearly all actives have a fitted effect of over 55% in size
# Method in brief: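 PPARg-UAS-bla HEK293H cells were plated, rested 5 h at 37 C, then treated with compounds plus rosiglitazone (50 nM final) for 17 h at 37 C; viability was then read by CellTiter-Glo luminescence after 30 min at room temperature.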
# [7] = qHTS assay for small molecule agonists of the antioxidant response element (ARE) signaling pathway (AID 743202; active = well fitted activation curve with a large enough effect in the signal ratio in the repeat runs, not every such curve was filed as active; the % refers to the signal ratio; note: potency is the fitted concentration of half-maximal effect)
# Method in brief: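 Following a 16 h, 37 C exposure of reporter HepG2 cells (ARE-driven beta-lactamase, 2,000 cells/well) to compounds, FRET substrate was applied for 2 h at room temperature and fluorescence intensity recorded.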
# [8] = qHTS assay for small molecule activators of the heat shock response signaling pathway - cell viability counter screen (AID 743209); note: nearly all actives have a fitted effect of over 50% in size
# Method in brief: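 Compounds dissolved in DMSO were added to overnight-plated HSE-bla HeLa cells and left 5 h at 37 C. Cell viability was quantified by luminescence using CellTiter-Glo.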
# [9] = qHTS assay for small molecule activators of the heat shock response signaling pathway (AID 743210; active = well fitted activation curve with a large enough effect in the signal ratio in the repeat runs, with a control signal flat, not every such curve was filed as active; the % refers to the signal ratio; note: series mostly up to about 63 µM)
# Method in brief: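 Heat shock element–beta-lactamase HeLa reporter cells; qHTS with compounds for 5 h at 37 C; detection by FRET substrate fluorescence after 2.5 h at RT.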
# [10] = qHTS assay for small molecule agonists of the antioxidant response element (ARE) signaling pathway - cell viability counter screen (AID 743203; calls by dose curve; note: nearly all actives have a fitted effect of over 55% in size)
# Method in brief: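 ATP content via CellTiter-Glo luminescence served as the viability measure. Cells: ARE-bla HepG2, 2,000 per well. Exposure: 16 hrs, 37C/5% CO2.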
# Sequence of Aryl hydrocarbon receptor (Homo sapiens) (P35869 whole entry, looked up): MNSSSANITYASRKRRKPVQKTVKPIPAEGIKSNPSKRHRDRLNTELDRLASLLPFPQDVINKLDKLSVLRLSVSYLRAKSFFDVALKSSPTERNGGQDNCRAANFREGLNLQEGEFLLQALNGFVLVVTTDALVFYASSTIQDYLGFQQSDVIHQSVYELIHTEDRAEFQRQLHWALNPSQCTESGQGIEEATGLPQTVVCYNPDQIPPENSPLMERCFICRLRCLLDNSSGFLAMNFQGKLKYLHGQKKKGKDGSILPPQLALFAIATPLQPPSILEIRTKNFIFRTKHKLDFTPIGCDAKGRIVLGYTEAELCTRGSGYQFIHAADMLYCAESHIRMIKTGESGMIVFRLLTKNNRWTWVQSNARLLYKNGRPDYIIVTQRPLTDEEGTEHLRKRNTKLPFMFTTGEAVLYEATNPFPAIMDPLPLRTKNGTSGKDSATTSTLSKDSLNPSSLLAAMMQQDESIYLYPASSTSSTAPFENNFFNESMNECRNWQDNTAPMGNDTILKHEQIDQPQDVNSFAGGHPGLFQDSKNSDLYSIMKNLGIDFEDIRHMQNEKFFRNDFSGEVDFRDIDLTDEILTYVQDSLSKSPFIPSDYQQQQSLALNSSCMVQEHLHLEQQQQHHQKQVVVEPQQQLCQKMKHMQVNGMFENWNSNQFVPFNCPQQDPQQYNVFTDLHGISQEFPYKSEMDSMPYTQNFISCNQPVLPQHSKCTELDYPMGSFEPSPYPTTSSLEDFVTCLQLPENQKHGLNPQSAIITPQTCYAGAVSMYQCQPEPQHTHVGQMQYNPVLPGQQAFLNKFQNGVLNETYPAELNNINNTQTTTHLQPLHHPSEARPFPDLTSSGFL
# Sequence of Peroxisome proliferator-activated receptor gamma (Homo sapiens) (P37231 whole entry, looked up): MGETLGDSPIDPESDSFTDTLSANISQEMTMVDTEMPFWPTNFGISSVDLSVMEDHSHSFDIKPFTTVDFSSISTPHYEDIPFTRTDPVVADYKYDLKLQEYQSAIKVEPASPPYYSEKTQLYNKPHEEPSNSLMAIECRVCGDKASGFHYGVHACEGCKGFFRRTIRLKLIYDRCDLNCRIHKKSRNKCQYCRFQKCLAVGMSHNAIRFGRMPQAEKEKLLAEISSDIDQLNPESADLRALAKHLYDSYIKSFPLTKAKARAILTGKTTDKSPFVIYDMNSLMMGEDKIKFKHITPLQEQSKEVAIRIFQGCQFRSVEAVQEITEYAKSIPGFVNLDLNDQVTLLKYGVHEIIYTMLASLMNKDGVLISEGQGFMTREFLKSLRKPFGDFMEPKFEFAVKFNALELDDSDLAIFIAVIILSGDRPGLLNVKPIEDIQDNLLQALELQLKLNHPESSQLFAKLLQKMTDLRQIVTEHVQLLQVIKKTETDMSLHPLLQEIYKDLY
smiles,measurement,setting,value
O=C(OCCOCCOCCOC(=O)c1ccccc1)c1ccccc1,Potency,[1],inactive
same,Potency,[2],inactive
same,Potency,[3],inactive
same,Potency,[4],inactive
same,Potency,[5],inactive
same,Potency,[6],inactive
same,Potency,[7],inactive
same,outcome,[8],inactive
same,outcome,[9],inactive
C/C(=C(\CCO)SS/C(CCO)=C(\C)N(C=O)Cc1cnc(C)nc1N)N(C=O)Cc1cnc(C)nc1N,Potency,[1],inactive
same,Potency,[2],inactive
same,Potency,[3],inactive
same,Potency,[4],inactive
same,Potency,[5],inactive
same,Potency,[6],inactive
same,Potency,[7],inactive
same,Potency,[10],inactive
same,outcome,[8],inactive
same,outcome,[9],inactive
CCCCCCCCS,Potency,[1],inactive
same,Potency,[2],inactive
same,Potency,[3],inactive
same,Potency,[4],inactive
same,Potency,[5],inactive
same,Potency,[6],inactive
same,Potency,[7],inactive
same,outcome,[8],inactive
same,outcome,[9],inactive
CCCOC(C)=O,Potency,[1],inactive
same,Potency,[2],inactive
same,Potency,[3],inactive
same,Potency,[4],inactive
same,Potency,[5],inactive
same,Potency,[6],inactive
same,Potency,[7],inactive
same,Potency,[10],inactive
same,outcome,[8],inactive
same,outcome,[9],inactive
CC(COc1ccccc1)NC(C)C(O)c1ccc(O)cc1 (centres undefined),Potency,[1],inactive
same,Potency,[2],inactive
same,Potency,[3],inactive
same,Potency,[4],inactive
same,Potency,[5],inactive
same,Potency,[6],inactive
same,Potency,[7],inactive
same,Potency,[10],inactive
same,outcome,[8],inactive
C=C[Si]1(C)O[Si](C)(C=C)O[Si](C)(C=C)O[Si](C)(C=C)O1 (centres undefined),Potency,[1],inactive
same,Potency,[2],inactive
same,Potency,[3],inactive
same,Potency,[4],inactive
same,Potency,[5],inactive
same,Potency,[6],inactive
same,Potency,[7],inactive
same,Potency,[10],inactive
CC1=CC(=C(c2ccc(N)cc2)c2ccc(N)cc2)C=CC1=N,Potency,[1],11.9 µM (active)
same,Potency,[2],inactive
same,Potency,[3],18.8 µM (active)
same,"viability change, negative = cytotoxic",[3],-14.7% [at 8.47 µM]
same,"activity change, negative = cytotoxicity",[6],-29.3% [at 5.95 µM]
same,"activity change, negative = cytotoxicity",[8],-5.14% [at 5.95 µM]
same,activation,[9],-0.545% [at 5.95 µM]
C[C@@H](O)[C@H]1C(=O)N2C(C(=O)O)=C(S[C@@H]3CN[C@H](CNS(N)(=O)=O)C3)[C@H](C)[C@H]12,Potency,[1],inactive
same,Potency,[2],inactive
same,Potency,[3],inactive
same,Potency,[4],inactive
same,Potency,[5],inactive
same,Potency,[6],inactive
same,Potency,[7],inactive
same,Potency,[10],inactive
same,outcome,[8],inactive
same,outcome,[9],inactive
c1ccc(CCNc2nc(-c3ccccc3)cs2)cc1,Potency,[1],inactive
same,Potency,[2],15 µM (active)
same,Potency,[3],inactive
same,Potency,[4],inactive
same,Potency,[5],inactive
same,Potency,[6],inactive
same,Potency,[10],inactive
same,outcome,[8],inactive
same,outcome,[9],inactive
CC1=C(C)C(=O)C(CCCCC#CCCCC#CCO)=C(C)C1=O,Potency,[1],inactive
same,Potency,[2],11.9 µM (active)
same,Potency,[3],inactive
same,Potency,[4],inactive
same,Potency,[5],29.8 µM (active)
same,Potency,[6],inactive
same,Potency,[7],23.7 µM (active)
O=C(O)c1ccccc1[N+](=O)[O-],Potency,[1],inactive
same,Potency,[2],inactive
same,Potency,[3],inactive
same,Potency,[4],inactive
same,Potency,[5],inactive
same,Potency,[6],inactive
same,Potency,[10],inactive
same,outcome,[8],inactive
same,outcome,[9],inactive
CCCC1CCOC(C)S1 (centres undefined),Potency,[1],inactive
same,Potency,[2],inactive
same,Potency,[3],inactive
same,Potency,[4],inactive
same,Potency,[5],inactive
same,Potency,[6],inactive
same,Potency,[7],inactive
same,Potency,[10],inactive
same,outcome,[8],inactive
same,outcome,[9],inactive
NC(=O)c1ccccc1,Potency,[1],inactive
same,Potency,[2],inactive
same,Potency,[3],inactive
same,Potency,[4],inactive
same,Potency,[5],inactive
same,Potency,[6],inactive
same,Potency,[7],inactive
same,Potency,[10],inactive
same,outcome,[8],inactive
same,outcome,[9],inactive
O=C1CCCN1CCO,Potency,[1],inactive
same,Potency,[2],inactive
same,Potency,[3],inactive
same,Potency,[4],inactive
same,Potency,[5],inactive
same,Potency,[6],inactive
same,Potency,[10],inactive
same,outcome,[8],inactive
COc1ccc(CN(CCN(C)C)c2ncccn2)cc1,Potency,[1],inactive
same,Potency,[2],inactive
same,Potency,[3],inactive
same,Potency,[4],inactive
same,Potency,[5],inactive
same,Potency,[6],inactive
same,Potency,[10],inactive
same,outcome,[8],inactive
same,outcome,[9],inactive
O=C(O)c1c2ccccc2cc2ccccc12,Potency,[1],inactive
same,Potency,[2],inactive
same,Potency,[3],inactive
same,Potency,[5],inactive
same,Potency,[6],inactive
same,Potency,[7],inactive
same,Potency,[10],inactive
same,outcome,[8],inactive
same,outcome,[9],inactive
O=C1c2ccccc2C(=O)C1c1ccc2cc(S(=O)(=O)O)cc(S(=O)(=O)O)c2n1,Potency,[1],29.5 µM (active)
same,Potency,[2],inactive
same,Potency,[3],33.1 µM (active)
same,Potency,[4],inactive
same,Potency,[6],inactive
same,Potency,[7],5.25 µM (active)
same,Potency,[10],inactive
same,outcome,[8],inactive
same,outcome,[9],inactive
COc1ccc(C(=O)Nc2ccccc2)cc1[N+](=O)[O-],Potency,[1],inactive
same,Potency,[2],30.9 µM (active)
same,Potency,[3],inactive
same,Potency,[4],inactive
same,Potency,[6],inactive
same,Potency,[10],inactive
same,outcome,[8],inactive
same,outcome,[9],inactive
N#CCCCC(C#N)CCC#N (centres undefined),Potency,[1],inactive
same,Potency,[2],inactive
same,Potency,[3],inactive
same,Potency,[4],inactive
same,Potency,[7],inactive
same,Potency,[10],inactive
same,outcome,[8],inactive
same,outcome,[9],inactive
COC=O,"activity change, negative = cytotoxicity",[1],0.892% [at 8.47 µM]
same,activation,[2],-0.706% [at 8.47 µM]
same,"viability change, negative = cytotoxic",[3],14.9% [at 8.47 µM]
same,"ratio activity, negative = inhibition",[5],0.629% [at 5.95 µM]
same,"activity change, negative = cytotoxicity",[6],-0.602% [at 5.95 µM]
same,activation,[7],-6.55% [at 8.36 µM]
same,"viability change, negative = cytotoxic",[10],-4.87% [at 8.36 µM]
same,"activity change, negative = cytotoxicity",[8],-11.9% [at 5.95 µM]
CCOc1ccccc1O,Potency,[1],inactive
same,Potency,[2],inactive
same,Potency,[3],inactive
same,Potency,[4],inactive
same,Potency,[6],inactive
same,Potency,[7],inactive
same,Potency,[10],inactive
same,outcome,[8],inactive
same,outcome,[9],inactive
NC(=O)c1ccccc1C(N)=O,Potency,[1],inactive
same,Potency,[2],54.7 µM (active)
same,Potency,[3],inactive
same,Potency,[4],inactive
same,Potency,[6],inactive
same,Potency,[7],24.4 µM (active)
same,Potency,[10],inactive
same,outcome,[8],inactive
same,outcome,[9],inactive
O=C(O)COCC(=O)O,Potency,[1],inactive
same,Potency,[2],inactive
same,Potency,[3],inactive
same,Potency,[4],inactive
same,Potency,[6],inactive
same,Potency,[7],inactive
same,Potency,[10],inactive
same,outcome,[8],inactive
same,outcome,[9],inactive
CC(C)(C)N,Potency,[1],inactive
same,Potency,[2],inactive
same,Potency,[3],inactive
same,Potency,[4],inactive
same,Potency,[6],inactive
same,Potency,[7],inactive
same,Potency,[10],inactive
same,outcome,[8],inactive
same,outcome,[9],inactive
CCCCOC(=O)C(C)Oc1ccc(Oc2ccc(C(F)(F)F)cn2)cc1 (centres undefined),Potency,[1],inactive
same,Potency,[2],inactive
same,Potency,[3],inactive
same,Potency,[4],inactive
same,Potency,[6],inactive
same,Potency,[10],inactive
same,outcome,[8],inactive
same,outcome,[9],inactive
CCC(=O)O[C@@H]1C[C@H]2CC[C@]1(C)C2(C)C,Potency,[1],inactive
same,Potency,[2],inactive
same,Potency,[3],inactive
same,Potency,[4],inactive
same,Potency,[6],inactive
same,Potency,[7],inactive
same,Potency,[10],inactive
same,outcome,[8],inactive
same,outcome,[9],inactive

# From PubChem BioAssay (Tox21)
